PubChem BioAssay (NCATS)
Results filed as inconclusive are left out. Calls of active or inactive are those of the source. Calls come from the whole dose curve; as a rule, active = well fitted cell-killing curve with a large enough effect; inconclusive = small, poorly fitted or top-dose-only effect, or effect the other way; inactive = no such curve, though single readings can be large or run the other way.

Legend:
[1] = Quantitative High-Throughput drug screen in 47 multiple myeloma cell lines against the NCATS MIPE library collection: KMS28PE_JCRB cell viability assay (AID 1918983); note: nearly all actives have a fitted effect of over 35% in size
Summary of the method: (§1)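 Inhibition of viability over 48 h was scored by ATP content (CellTiter-Glo) in 500-cell wells. Zero and full viability were defined by media-only and DMSO-only wells.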

[2] = Quantitative High-Throughput drug screen in 47 multiple myeloma cell lines against the NCATS MIPE library collection: L363_DSMZ cell viability assay (AID 1918984); note: nearly all actives have a fitted effect of over 40% in size
Summary of the method: as §1

[3] = Quantitative High-Throughput drug screen in 47 multiple myeloma cell lines against the NCATS MIPE library collection: KMS34_JCRB cell viability assay (AID 1918985); note: nearly all actives have a fitted effect of over 40% in size
Summary of the method: as §1

[4] = Quantitative High-Throughput drug screen in 47 multiple myeloma cell lines against the NCATS MIPE library collection: OCIMY7_PLB cell viability assay (AID 1918987); conditions: OCI-MY7 myeloma viability, CellTiter-Glo ATP, 48 h; viability (% of DMSO): at 45.8 µM (top of the series); note: nearly all actives have a fitted effect of over 65% in size
Summary of the method: as §1

[5] = Quantitative High-Throughput drug screen in 47 multiple myeloma cell lines against the NCATS MIPE library collection: OCIMY5_PLB cell viability assay (AID 1918988); note: nearly all actives have a fitted effect of over 65% in size
Summary of the method: as §1

[6] = Quantitative High-Throughput drug screen in 47 multiple myeloma cell lines against the NCATS MIPE library collection: OPM1_PLB cell viability assay (AID 1918989); note: nearly all actives have a fitted effect of over 40% in size
Summary of the method: as §1

[7] = Quantitative High-Throughput drug screen in 47 multiple myeloma cell lines against the NCATS MIPE library collection: SKMM1_PLB cell viability assay (AID 1919863); conditions: SKMM1 myeloma viability, CellTiter-Glo ATP, 48 h; viability: active compounds read low; note: nearly all actives have a fitted effect of over 35% in size
Summary of the method: as §1

[8] = Quantitative High-Throughput drug screen in 47 multiple myeloma cell lines against the NCATS MIPE library collection: U266_ATCC cell viability assay (AID 1919864); note: nearly all actives have a fitted effect of over 35% in size
Summary of the method: as §1

[9] = Quantitative High-Throughput drug screen in 47 multiple myeloma cell lines against the NCATS MIPE library collection: XG6_PLB cell viability assay (AID 1919865); note: nearly all actives have a fitted effect of over 40% in size
Summary of the method: as §1

[10] = Quantitative High-Throughput drug screen in 47 multiple myeloma cell lines against the NCATS MIPE library collection: XG1_PLB cell viability assay (AID 1919866); note: nearly all actives have a fitted effect of over 35% in size
Summary of the method: as §1

[11] = Quantitative High-Throughput drug screen in 47 multiple myeloma cell lines against the NCATS MIPE library collection: VP6_DJ cell viability assay (AID 1919867); note: nearly all actives have a fitted effect of over 40% in size
Summary of the method: as §1

[12] = Quantitative High-Throughput drug screen in 47 multiple myeloma cell lines against the NCATS MIPE library collection: UTMC2_PLB cell viability assay (AID 1919868); conditions: CellTiter-Glo ATP luminescence, 48 h; viability (% of DMSO control): at 45.8 µM (top of the series); note: nearly all actives have a fitted effect of over 55% in size
Summary of the method: as §1

[13] = Quantitative High-Throughput drug screen in 47 multiple myeloma cell lines against the NCATS MIPE library collection: PE2_PLB cell viability assay (AID 1919869); note: nearly all actives have a fitted effect of over 35% in size
Summary of the method: as §1

[14] = Quantitative High-Throughput drug screen in 47 multiple myeloma cell lines against the NCATS MIPE library collection: PCM6_Riken cell viability assay (AID 1919870); note: nearly all actives have a fitted effect of over 30% in size
Summary of the method: as §1

[15] = Quantitative High-Throughput drug screen in 47 multiple myeloma cell lines against the NCATS MIPE library collection: RPMI8226_ATCC cell viability assay (AID 1919871); note: nearly all actives have a fitted effect of over 30% in size
Summary of the method: as §1

[16] = Quantitative High-Throughput drug screen in 47 multiple myeloma cell lines against the NCATS MIPE library collection: OPM2_DSMZ cell viability assay (AID 1919872); note: nearly all actives have a fitted effect of over 30% in size
Summary of the method: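 CellTiter-Glo ATP luminescence gave viability after 48 h compound treatment at 37C of 500 multiple myeloma cells per well. Normalisation used DMSO-only wells as 100% and media-only wells as 0% viability; primary qHTS of approved and investigational drugs.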

[17] = Quantitative High-Throughput drug screen in 47 multiple myeloma cell lines against the NCATS MIPE library collection: KMS11_JCRBsus cell viability assay (AID 1919873); note: nearly all actives have a fitted effect of over 50% in size
Summary of the method: as §1

[18] = Quantitative High-Throughput drug screen in 47 multiple myeloma cell lines against the NCATS MIPE library collection: KMS28BM_JCRB cell viability assay (AID 1919874); note: nearly all actives have a fitted effect of over 35% in size
Summary of the method: as §1

Measured: Potency
Potency is the fitted concentration of half-maximal effect.

CCN(CC)CCNC(=O)c1c(C)[nH]c(C=C2C(=O)Nc3ccc(F)cc32)c1C
active: [1] 5.4 µM | [2] 0.54 µM | [3] 6.05 µM | [4] 0.171 µM | [5] 8.55 µM | [6] 1.52 µM | [7] 27 µM | [8] 3.4 µM | [9] 1.71 µM | [10] 3.03 µM | [11] 1.52 µM | [12] 0.54 µM | [13] 2.15 µM | [14] 1.52 µM | [15] 10.8 µM | [16] 6.05 µM | [17] 1.52 µM | [18] 5.4 µM

CCS(=O)(=O)Nc1ccc2[nH]c(O)c(C(=Nc3ccc(CN4CCCCC4)cc3)c3ccccc3)c2c1
active: [1] 1.05 µM | [2] 0.0526 µM | [3] 0.935 µM | [4] 0.0662 µM | [5] 2.09 µM | [6] 0.332 µM | [7] 5.9 µM | [8] 5.9 µM | [9] 3.32 µM | [10] 1.32 µM | [11] 0.59 µM | [12] 0.0935 µM | [13] 0.469 µM | [14] 3.72 µM | [15] 0.332 µM | [16] 0.833 µM | [17] 0.166 µM | [18] 0.132 µM

c1ccc(CNc2nc(NCc3ccccc3)c3ccccc3n2)cc1
active: [1] 23.5 µM | [2] 5.26 µM | [3] 20.9 µM | [4] 4.69 µM | [5] 20.9 µM | [6] 7.43 µM | [7] 29.6 µM | [8] 14.8 µM | [9] 8.33 µM | [10] 7.43 µM | [11] 8.33 µM | [12] 10.5 µM | [13] 11.8 µM | [18] 11.8 µM

C=C1C(=O)O[C@H]2[C@@H]1CCC(C)=CCC[C@@]1(C)O[C@@H]21
active: [1] 7.43 µM | [2] 9.35 µM | [3] 2.09 µM | [4] 0.526 µM | [5] 4.18 µM | [7] 16.6 µM | [8] 6.62 µM | [9] 5.9 µM | [10] 2.64 µM | [11] 4.18 µM | [12] 4.69 µM | [14] 3.32 µM | [15] 5.26 µM | [16] 5.9 µM | [17] 3.32 µM | [18] 7.43 µM

C=CCNC1=C2C[C@@H](C)C[C@H](OC)[C@@H](O)[C@@H](C)C=C(C)[C@H](OC(N)=O)[C@@H](OC)C=CC=C(C)C(=O)NC(=CC1=O)C2=O
active: [1] 0.418 µM | [2] 0.0264 µM | [3] 0.235 µM | [4] 0.833 µM | [5] 0.526 µM | [6] 1.32 µM | [7] 0.833 µM | [8] 0.833 µM | [9] 2.64 µM | [11] 0.264 µM | [12] 1.32 µM | [13] 4.18 µM | [15] 1.05 µM | [16] 2.35 µM | [18] 0.662 µM

O=C1NC(=O)C(=Cc2ccc3nccc(-c4ccncc4)c3c2)S1
active: [1] 0.372 µM | [2] 0.0469 µM | [3] 0.296 µM | [4] 0.0662 µM | [5] 0.526 µM | [6] 0.0743 µM | [7] 0.59 µM | [8] 0.418 µM | [9] 0.0833 µM | [10] 0.0332 µM | [11] 0.132 µM | [12] 0.0372 µM | [13] 0.0469 µM | [14] 0.166 µM | [15] 0.235 µM | [17] 0.0662 µM | [18] 0.372 µM

CN1[C@H]2CC(OC(=O)[C@@H](CO)c3ccccc3)C[C@H]1[C@H]1O[C@H]12 (some centres not stated)
not listed: [7] | [8] | [11] | [12]
inactive: all other assays above

CC(=O)ON=C1C(c2c(O)[nH]c3cc(Br)ccc23)=Nc2ccccc21
active: [1] 20.9 µM | [2] 3.72 µM | [3] 4.69 µM | [4] 1.48 µM | [5] 9.35 µM | [6] 3.72 µM | [7] 18.7 µM | [8] 14.8 µM | [9] 1.32 µM | [11] 2.64 µM | [14] 2.96 µM | [15] 16.6 µM | [16] 18.7 µM

NC(=O)Nc1sc(-c2ccc(F)cc2)cc1C(N)=O
active: [1] 18.7 µM | [2] 0.0833 µM | [3] 2.64 µM | [4] 0.662 µM | [5] 2.09 µM | [6] 0.833 µM | [7] 11.8 µM | [8] 13.2 µM | [9] 0.0105 µM | [10] 0.0469 µM | [11] 1.32 µM | [12] 0.743 µM | [13] 0.372 µM | [14] 0.833 µM | [15] 5.9 µM | [16] 18.7 µM | [18] 4.69 µM
